Records with an inconclusive call do not appear. The source made the active and inactive calls. The call rests on the fitted dose curve; in most records, active means well fitted curve in the direction sought with a large enough effect; inconclusive means small, poorly fitted or top-dose-only effect, or another doubt; inactive means no such curve, though single readings can be large; an effect the other way counts as inactive or inconclusive.
Assays:
[1] = Quantitative High-Throughput drug screen in 47 multiple myeloma cell lines against the NCATS MIPE library collection: JIM1_ECACC cell viability assay (AID 1918964; further: potency means the concentration at half of the fitted maximal effect)
Procedure, shortened: (§1)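 Myeloma cell lines, 500 cells per well, exposed to MIPE 4.0 library compounds for 48 h at 37C, 5% CO2. Viability from ATP by CellTiter-Glo luminescence; normalised to DMSO (100%) and media-only (0%) wells.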

[2] = Quantitative High-Throughput drug screen in 47 multiple myeloma cell lines against the NCATS MIPE library collection: INA6_PLB cell viability assay (AID 1918965; further: potency means the concentration at half of the fitted maximal effect; nearly all actives have a fitted effect of over 55% in size)
Procedure, shortened: (§2)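 Steps: seed 500 cells per well; pin-transfer MIPE 4.0 library; incubate 48 h at 37C, 5% CO2, humidified; add CellTiter-Glo, 5 min room temperature; read luminescence.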

[3] = Quantitative High-Throughput drug screen in 47 multiple myeloma cell lines against the NCATS MIPE library collection: JJN3_DSMZ cell viability assay (AID 1918966; further: potency means the concentration at half of the fitted maximal effect; nearly all actives have a fitted effect of over 50% in size)
Procedure, shortened: as §1

[4] = Quantitative High-Throughput drug screen in 47 multiple myeloma cell lines against the NCATS MIPE library collection: H1112_PLB cell viability assay (AID 1918967; further: nearly all actives have a fitted effect of over 30% in size; further: potency means the concentration at half of the fitted maximal effect)
Procedure, shortened: as §1

[5] = Quantitative High-Throughput drug screen in 47 multiple myeloma cell lines against the NCATS MIPE library collection: Karpas25_ECACC cell viability assay (AID 1918968; further: potency means the concentration at half of the fitted maximal effect; nearly all actives have a fitted effect of over 35% in size)
Procedure, shortened: as §1

[6] = Quantitative High-Throughput drug screen in 47 multiple myeloma cell lines against the NCATS MIPE library collection: KMS27_JCRB cell viability assay (AID 1918970); settings: KMS27 myeloma cells, CellTiter-Glo ATP viability, 48 h; viability (% of DMSO): at 45.8 µM (top of the series); further: nearly all actives have a fitted effect of over 30% in size; further: potency means the concentration at half of the fitted maximal effect
Procedure, shortened: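 Each line is seeded at 500 cells per well and treated with library compounds for 48 hours under 37 °C, 5% CO2. CellTiter-Glo is then added for 5 min at room temperature before median relative luminescence is recorded.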

[7] = Quantitative High-Throughput drug screen in 47 multiple myeloma cell lines against the NCATS MIPE library collection: KMS12BM_JCRB cell viability assay (AID 1918971); further: nearly all actives have a fitted effect of over 35% in size; further: potency means the concentration at half of the fitted maximal effect
Procedure, shortened: (§3)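 Inhibition of cell viability is measured here. Each line was plated at 500 cells per well, treated with MIPE 4.0 drugs, kept 48 hours at 37C, then assayed for ATP content by CellTiter-Glo luminescence.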

[8] = Quantitative High-Throughput drug screen in 47 multiple myeloma cell lines against the NCATS MIPE library collection: KMS12PE_JCRB cell viability assay (AID 1918972); further: nearly all actives have a fitted effect of over 30% in size; further: potency means the concentration at half of the fitted maximal effect
Procedure, shortened: as §2

[9] = Quantitative High-Throughput drug screen in 47 multiple myeloma cell lines against the NCATS MIPE library collection: KMS20_JCRB cell viability assay (AID 1918973); further: potency means the concentration at half of the fitted maximal effect; nearly all actives have a fitted effect of over 45% in size
Procedure, shortened: as §1

[10] = Quantitative High-Throughput drug screen in 47 multiple myeloma cell lines against the NCATS MIPE library collection: KMS26_JCRB cell viability assay (AID 1918975); further: nearly all actives have a fitted effect of over 45% in size; further: potency means the concentration at half of the fitted maximal effect
Procedure, shortened: as §3

[11] = Quantitative High-Throughput drug screen in 47 multiple myeloma cell lines against the NCATS MIPE library collection: MMM1_PLB cell viability assay (AID 1918976); further: potency means the concentration at half of the fitted maximal effect; nearly all actives have a fitted effect of over 35% in size
Procedure, shortened: (§4)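 Inhibition of viability over 48 h was scored by ATP content (CellTiter-Glo) in 500-cell wells. Zero and full viability were defined by media-only and DMSO-only wells.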

[12] = Quantitative High-Throughput drug screen in 47 multiple myeloma cell lines against the NCATS MIPE library collection: NCIH929_DSMZ cell viability assay (AID 1918978); further: nearly all actives have a fitted effect of over 35% in size; further: potency means the concentration at half of the fitted maximal effect
Procedure, shortened: as §4

[13] = Quantitative High-Throughput drug screen in 47 multiple myeloma cell lines against the NCATS MIPE library collection: MM1S_ATCC cell viability assay (AID 1918980); further: potency means the concentration at half of the fitted maximal effect; nearly all actives have a fitted effect of over 45% in size
Procedure, shortened: as §4

[14] = Quantitative High-Throughput drug screen in 47 multiple myeloma cell lines against the NCATS MIPE library collection: MM1R_ATCC cell viability assay (AID 1918981); further: nearly all actives have a fitted effect of over 35% in size; further: potency means the concentration at half of the fitted maximal effect
Procedure, shortened: as §4

[15] = Quantitative High-Throughput drug screen in 47 multiple myeloma cell lines against the NCATS MIPE library collection: LP1_DSMZ cell viability assay (AID 1918982); further: nearly all actives have a fitted effect of over 35% in size; further: potency means the concentration at half of the fitted maximal effect
Procedure, shortened: as §4

[16] = Quantitative High-Throughput drug screen in 47 multiple myeloma cell lines against the NCATS MIPE library collection: OCIMY1_PLB cell viability assay (AID 1918979); further: nearly all actives have a fitted effect of over 35% in size; further: potency means the concentration at half of the fitted maximal effect
Procedure, shortened: as §4

[17] = Quantitative High-Throughput drug screen in 47 multiple myeloma cell lines against the NCATS MIPE library collection: JIM3_ECACC cell viability assay (AID 1918963; further: nearly all actives have a fitted effect of over 35% in size)
Procedure, shortened: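 Luminescent ATP measurement with CellTiter-Glo gives viability, scaled between DMSO-only wells (100%) and media-only wells (0%). Cells, 500 per well, faced library compounds for 48 hours at 37C.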

[18] = Quantitative High-Throughput drug screen in 47 multiple myeloma cell lines against the NCATS MIPE library collection: MOLP8_DSMZ cell viability assay (AID 1918977); further: nearly all actives have a fitted effect of over 45% in size; further: potency means the concentration at half of the fitted maximal effect
Procedure, shortened: as §4

[19] = Quantitative High-Throughput drug screen in 47 multiple myeloma cell lines against the NCATS MIPE library collection: KMS21BM_JCRB cell viability assay (AID 1918974); settings: ATP luminescence, 48 h; viability: at 45.8 µM (top of the series); further: potency means the concentration at half of the fitted maximal effect
Procedure, shortened: as §1

| Structure (SMILES) | Potency [1] | Potency [2] | Potency [3] | Potency [4] | Potency [5] | Potency [6] | Potency [7] | Potency [8] | Potency [9] | Potency [10] | Potency [11] | Potency [12] | Potency [13] | Potency [14] | Potency [15] | Potency [16] | Potency [17] | Potency [18] | Potency [19] |
| --- | --- | --- | --- | --- | --- | --- | --- | --- | --- | --- | --- | --- | --- | --- | --- | --- | --- | --- | --- |
| O=C1CSC(=O)N1C(CCc1ccncc1)COc1ccc(-c2cccc([N+](=O)[O-])c2)cc1 (stereo not given) | inactive | 5.9 µM (active) | 18.7 µM (active) | 7.43 µM (active) | 2.64 µM (active) | inactive | 7.43 µM (active) | inactive | 10.5 µM (active) | 4.18 µM (active) | 4.18 µM (active) | 18.7 µM (active) | 0.935 µM (active) | 2.35 µM (active) | 5.9 µM (active) |  |  |  |  |
| CS(=O)(=O)N1CCc2c(-c3cnc(N)nc3)nc(N3CCOCC3)nc21 |  | 1.48 µM (active) | 0.59 µM (active) |  | 0.105 µM (active) | 0.0235 µM (active) | 0.935 µM (active) |  |  | 0.132 µM (active) | 0.148 µM (active) | 0.0209 µM (active) | 0.235 µM (active) | 0.209 µM (active) | 0.0332 µM (active) |  |  |  |  |
| Cc1nc(NC(=O)N2CCC[C@@H]2C(N)=O)sc1-c1ccnc(C(C)(C)C(F)(F)F)c1 |  | 14.8 µM (active) | 6.62 µM (active) |  | 5.26 µM (active) | inactive | 10.5 µM (active) |  | 1.48 µM (active) | 4.18 µM (active) | 0.59 µM (active) | 0.148 µM (active) | 3.32 µM (active) | 1.66 µM (active) | 1.48 µM (active) | 0.0935 µM (active) |  |  |  |
| CCc1nc(-c2cccc(C)c2)c(-c2ccnc(NC(=O)c3ccccc3)c2)s1 | 9.35 µM (active) | 16.6 µM (active) |  | 14.8 µM (active) |  | inactive | 23.5 µM (active) | 6.62 µM (active) |  |  | 16.6 µM (active) |  | 20.9 µM (active) |  |  |  |  |  |  |
| Oc1cc2c(cc1O)C1c3ccc(O)c(O)c3OCC1(O)C2 (stereo not given) |  |  |  | inactive |  | inactive | inactive | inactive |  | inactive |  | inactive | 9.35 µM (active) |  | inactive | inactive | inactive | inactive |  |
| O=c1ccn([C@@H]2O[C@H](CO)[C@H](O)[C@@H]2F)c(=O)[nH]1 |  |  |  |  | 9.35 µM (active) |  |  | inactive |  | inactive | 2.64 µM (active) | 11.8 µM (active) | 5.26 µM (active) | inactive | inactive | inactive | inactive | inactive |  |
| Cn1cc(C=CC(=O)c2cccc(F)c2)cc1C=CC(=O)NO |  | 8.33 µM (active) |  |  | 8.33 µM (active) | 14.8 µM (active) |  | 14.8 µM (active) |  | 16.6 µM (active) |  | 20.9 µM (active) | 14.8 µM (active) | 16.6 µM (active) |  |  |  | 16.6 µM (active) | 4.69 µM (active) |
| CC1(C)O[C@@H]2C[C@H]3[C@@H]4CCC5=CC(=O)C=C[C@]5(C)[C@@H]4[C@@H](O)C[C@]3(C)[C@]2(C(=O)CO)O1 |  |  |  | inactive | 0.148 µM (active) |  | inactive | inactive | 6.62 µM (active) | inactive |  | 16.6 µM (active) | 0.296 µM (active) | inactive | 0.0166 µM (active) | inactive | inactive |  |  |
| CC[C@]12C=CCN3CC[C@@]4(c5cc([C@@]6(C(=O)OC)C[C@H]7C[C@@H](C(C)(F)F)CN(Cc8c6[nH]c6ccccc86)C7)c(OC)cc5N(C)[C@H]4[C@@](O)(C(=O)OC)[C@H]1OC(C)=O)[C@@H]32 |  | 0.001 µM (active) | 1.48 µM (active) | 0.0372 µM (active) | 0.0235 µM (active) |  | 0.0074 µM (active) | 0.0074 µM (active) |  | 1.48 µM (active) | 4.69 µM (active) | 0.469 µM (active) | 0.148 µM (active) | 0.469 µM (active) | 0.0209 µM (active) | 0.0469 µM (active) |  | 9.35 µM (active) |  |

— PubChem BioAssay (NCATS)
